Results with a measured potency or affinity are listed apart. Results filed as inconclusive are left out. Activity calls are given as the source filed them. Unless noted, how the calls were made is not given here.
Tests used:
[1] = cytotoxicity in PAX8-dependent RMG-1 cells, dose response, cell-based, cherry-pick (AID 687029;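 active means signal drop whose fitted half-maximal concentration is at most twice the top valid dose, in every test run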;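 further: cells exposed to compound for 96 hours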)
[2] = cytotoxicity in IOSE-T80 ovarian epithelial cells, dose response, selectivity assay for PAX8 inhibitor project, cell-based, cherry-pick (AID 687032;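 active means fitted half-maximal concentration for viability loss no higher than twice the top valid dose, in every repeat run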;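 further: cells exposed to compound for 96 h before reading; 0% = neutral control wells and -100% = 2 µM mitoxantrone kill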)
[3] = inhibitors of CMV-promoter luciferase reporter, dose response, counter-screen for Pax8 inhibitor project, cell-based, HEK293, luminescence, dry powder (AID 743020;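 active means signal-lowering compounds whose fitted half-maximal concentration is at or below twice the top tested dose in every run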;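 further: HEK293 cells stably expressing the CMV luciferase reporter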)
[4] = non-specific cell cytotoxicity, dose response, cytotoxicity control for PAX8 inhibitor project, plate reader, dry powder samples (AID 743021)
[5] = IGROV1 ovarian cancer cell cytotoxicity, dose response, PAX8 inhibitor project, plate reader, dry powder samples (AID 743043);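 further: more negative means fewer viable cells or more cytotoxicity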
[6] = NIH:OVCAR-3 ovarian cancer cell cytotoxicity, dose response, PAX8 inhibitor project, plate reader, dry powder samples (AID 743044); conditions: max activity: at 35 µM, active compounds read low unless noted
[7] = IOSE-T80 ovarian epithelial cell cytotoxicity, dose response, cytotoxicity control for PAX8 inhibitor project, plate reader, dry powder samples (AID 743045);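 further: 0% = neutral control median and -100% = positive control median; more negative values mean more cell killing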
[8] = A2780 ovarian cancer cell cytotoxicity, dose response, cytotoxicity control, plate reader, dry powder samples (AID 743046);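 further: 0% = neutral control wells and -100% = cytotoxic reference compound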
[9] = cytotoxicity in OVCAR8 ovarian cancer cells, dose response, PAX8 project, cell-based, plate reader, dry powder samples (AID 743197)
[10] = A549 cell cytotoxicity, dose response, cytotoxicity control, plate reader, cherry-pick, antagonist series (AID 743412);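 further: 0% = neutral control wells and -100% = positive control wells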
[11] = HepG2 cell cytotoxicity, dose response, cytotoxicity control, plate reader, cherry-pick, antagonist series (AID 743416);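 further: 0% = neutral control wells and -100% = positive control wells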

Measured: max activity

C[C@H](CO)N1C[C@H](C)[C@H](CN(C)Cc2ccc(Cl)c(Cl)c2)OCCCC[C@H](C)Oc2ccc(NC(=O)NC3CCCCC3)cc2C1=O
inactive: [1] | [2] | [3] | [4] | [5] | [6] -2.95% | [7] | [8] | [9]

C[C@@H]1CN([C@H](C)CO)C(=O)c2cc(NS(=O)(=O)c3ccc(F)cc3)ccc2O[C@@H](C)CCCCO[C@H]1CN(C)Cc1ccccc1
inactive: [1] | [2] | [3] | [4] | [5] | [6] 22.1% [at 1 µM, active compounds read low] | [7] | [9]

C[C@@H]1CN([C@H](C)CO)C(=O)c2cc(NC(=O)Nc3ccc(F)cc3)ccc2O[C@@H](C)CCCCO[C@H]1CN(C)S(=O)(=O)c1ccc(F)cc1
inactive: [1] | [2] | [3] | [4] | [5] | [6] -9.65% [at 0.5 µM, active compounds read low] | [7] | [9]

C[C@@H]1CN([C@H](C)CO)C(=O)c2c(c3ccccc3n2C)-c2ccccc2CO[C@H]1CN(C)S(=O)(=O)c1cccc(F)c1
inactive: [1] | [2] | [3] | [4] | [5] | [6] -15.8% [at 0.26 µM, active compounds read low] | [7] | [9]

C[C@@H]1CCCCO[C@@H](CN(C)Cc2ccc(Cl)c(Cl)c2)[C@H](C)CN([C@@H](C)CO)C(=O)c2cc(NC(=O)Nc3ccccc3)ccc2O1
inactive: [1] | [2] | [3] | [4] | [5] | [6] 10.2% [at 16 µM, active compounds read low] | [7] | [9]

C[C@H](CO)N1C[C@H](C)[C@@H](CN(C)Cc2ccc(Oc3ccccc3)cc2)OCc2ccccc2-c2c(n(C)c3ccccc23)C1=O
inactive: [1] | [2] | [3] | [4] | [5] | [6] 1.33% | [7] | [8] | [9]

C[C@H](CO)N1C[C@H](C)[C@@H](CN(C)Cc2ccc(Cl)c(Cl)c2)OCCCC[C@H](C)Oc2ccc(NS(=O)(=O)c3ccccc3)cc2C1=O
inactive: [1] | [2] | [3] | [4] | [5] | [6] -29.2% [at 2.1 µM, active compounds read low] | [7] | [9]

C[C@@H]1CN([C@@H](C)CO)C(=O)c2cc(NC(=O)Nc3cccc4ccccc34)ccc2O[C@@H]1CN(C)Cc1ccc2c(c1)OCO2
inactive: [1] | [2] | [3] | [4] | [5] | [6] 8.89% | [7] | [9]

C[C@@H]1CN([C@@H](C)CO)C(=O)c2cccc(NC(=O)c3ccncc3)c2O[C@@H]1CN(C)S(=O)(=O)c1cccs1
inactive: [1] | [2] | [3] | [4] | [5] | [6] 14.9% [at 2.1 µM, active compounds read low] | [7] | [9]

C[C@@H]1CCCCO[C@H](CN(C)Cc2ccc(C(F)(F)F)cc2)[C@@H](C)CN([C@@H](C)CO)C(=O)c2cc(NS(=O)(=O)c3cccs3)ccc2O1
inactive: [1] | [2] | [3] | [4] | [5] | [6] -7.27% [at 0.5 µM, active compounds read low] | [7] | [8] | [9]

C[C@@H]1CCCCO[C@H](CN(C)S(=O)(=O)c2ccccc2)[C@H](C)CN([C@@H](C)CO)C(=O)c2cc(NS(=O)(=O)c3ccc(Cl)cc3)ccc2O1
inactive: [1] | [2] | [3] | [4] | [5] | [7]

C[C@@H]1CCCCO[C@@H](CN(C)Cc2ccc(C(F)(F)F)cc2)[C@H](C)CN([C@H](C)CO)C(=O)c2cc(NC(=O)Nc3ccccc3)ccc2O1
inactive: [1] | [2] | [3] | [4] | [5] | [7]

Cc1noc(C)c1S(=O)(=O)Nc1ccc2c(c1)C(=O)N([C@@H](C)CO)C[C@H](C)[C@H](CN(C)C(=O)Nc1ccc(C(F)(F)F)cc1)OCCCC[C@H](C)O2
inactive: [1] | [2] | [3] | [4] | [5] | [6] -38.6% | [7] | [9]

C[C@@H]1CN([C@H](C)CO)C(=O)c2cc(NS(=O)(=O)c3ccc(Cl)cc3)ccc2O[C@@H](C)CCCCO[C@H]1CN(C)C(=O)C1CCCCC1
inactive: [1] | [2] | [3] | [4] | [5] | [6] -15.5% [at 0.56 µM, active compounds read low] | [7] | [9]

C[C@@H]1CN([C@H](C)CO)C(=O)c2cc(NC(=O)Nc3ccc(C(F)(F)F)cc3)ccc2O[C@@H](C)CCCCO[C@@H]1CN(C)Cc1ccc(Cl)c(Cl)c1
inactive: [1] | [2] | [3] | [4] | [5] | [7]

Cc1noc(C)c1NC(=O)Nc1cccc2c1O[C@H](CN(C)Cc1ccc(C(F)(F)F)cc1)[C@H](C)CN([C@@H](C)CO)C2=O
inactive: [1] | [2] | [3] | [4] | [5] | [6] -18.3% | [7] | [9]

COc1cccc(S(=O)(=O)N2CC[C@@H]3[C@H](CO)Nc4ccc(C5=CCCCC5)cc4[C@@H]32)c1
inactive: [1] | [2] | [3] | [4] | [5] | [6] 12.1% [at 0.5 µM, active compounds read low] | [7] | [9]

CN1c2ccc(-c3ccc(C#N)cc3)cc2[C@@H]2[C@@H](CCN2C(=O)NC2CCCCC2)[C@@H]1CO
inactive: [1] | [2] | [3] | [4] | [5] | [6] -6.17% [at 4.2 µM, active compounds read low] | [7] | [8] | [9]

COc1ccc(NC(=O)Nc2ccc3c(c2)C(=O)N([C@@H](C)CO)C[C@@H](C)[C@@H](CN(C)Cc2ccc(C(F)(F)F)cc2)OCCCC[C@@H](C)O3)cc1
inactive: [1] | [2] | [3] | [4] | [5] | [6] -11.3% | [7] | [8] | [9]

O=C(C[C@@H]1CC[C@@H]2[C@H](COC[C@H](O)CN2S(=O)(=O)c2cccc(Cl)c2)O1)Nc1ccc(-c2ccccc2)cc1
inactive: [1] | [2] | [3] | [4] | [5] | [6] -18.5% | [7] | [8] | [9]

O=C(C[C@@H]1C[C@H]2c3cc(NC(=O)C4CCOCC4)ccc3O[C@H]2[C@H](CO)O1)NCc1ccc(Oc2ccccc2)cc1
inactive: [1] | [2] | [3] | [4] | [5] | [6] -20% [at 8 µM, active compounds read low] | [7] | [8] | [9]

Cc1ccc(S(=O)(=O)Nc2ccc3c(c2)C(=O)N([C@H](C)CO)C[C@H](C)[C@@H](CN(C)S(=O)(=O)c2ccc(Cl)cc2)OCCCC[C@H](C)O3)cc1
inactive: [1] | [2] | [3] | [4] | [5] | [7]

C[C@@H]1CCCCO[C@@H](CN(C)C(=O)NC2CCCCC2)[C@H](C)CN([C@@H](C)CO)C(=O)c2cc(NC(=O)Nc3ccc(C(F)(F)F)cc3)ccc2O1
inactive: [1] | [2] | [3] | [4] | [5] | [7]

C[C@H]1CCCCO[C@H](CN(C)S(=O)(=O)c2ccc(Cl)cc2)[C@@H](C)CN([C@@H](C)CO)C(=O)c2cc(NS(=O)(=O)c3ccc(F)cc3)ccc2O1
inactive: [1] | [2] | [3] | [4] | [5] | [6] -9.44% [at 4.2 µM, active compounds read low] | [7] | [9]

C[C@@H]1CN([C@@H](C)CO)S(=O)(=O)c2ccc(C#Cc3ccccc3F)cc2O[C@H]1CN(C)CC1CCOCC1
inactive: [1] | [2] | [3] | [4] | [5] | [6] -11.1% [at 8 µM, active compounds read low] | [7] | [8] | [9]

CO[C@H]1CN(C)C(=O)c2cc(NC(=O)c3ccc(-c4ccccc4)cc3)ccc2OC[C@@H](C)NC[C@@H]1C
inactive: [1] | [2] | [3] | [4] | [5] | [7]

CC(C)CC#Cc1ccc([C@@H]2[C@@H](CO)N3CCCCN(S(=O)(=O)c4ccc(F)cc4)C[C@H]23)cc1
inactive: [1] | [2] | [3] | [4] | [5] | [6] 15.4% [at 16 µM, active compounds read low] | [7] | [9]

C[C@@H]1CCCCO[C@@H](CN(C)C(=O)NC2CCCCC2)[C@H](C)CN([C@H](C)CO)C(=O)c2cc(NS(=O)(=O)c3ccc(Cl)cc3)ccc2O1
inactive: [1] | [2] | [3] | [4] | [5] | [7]

Cc1ccc(S(=O)(=O)Nc2ccc3c(c2)C(=O)N([C@@H](C)CO)C[C@@H](C)[C@H](CN(C)S(=O)(=O)c2ccc(Cl)cc2)OCCCC[C@@H](C)O3)cc1
inactive: [1] | [2] | [3] | [4] | [5] | [6] 20.2% [at 0.26 µM, active compounds read low] | [7] | [9]

O=C(CN1C(=O)c2ccccc2S1(=O)=O)c1ccccc1Cl
inactive: [1] | [2] | [3] | [4] | [5] | [6] | [7] | [8] | [10] | [11]

C[C@H]1CN([C@@H](C)CO)S(=O)(=O)c2ccc(C#Cc3ccccc3F)cc2O[C@@H]1CN(C)CC1CCOCC1
inactive: [1] | [2] | [3] | [4] | [5] | [7]

C[C@@H]1CCCCO[C@@H](CN(C)Cc2ccc(Cl)c(Cl)c2)[C@H](C)CN([C@@H](C)CO)C(=O)c2cc(NC(=O)Cc3ccccc3)ccc2O1
inactive: [1] | [2] | [3] | [4] | [5] | [6] -29.2% [at 16 µM, active compounds read low] | [7] | [8] | [9]

C[C@H](CO)N1C[C@H](C)[C@H](CN(C)Cc2ccc(Cl)c(Cl)c2)OCCCC[C@H](C)Oc2ccc(NC(=O)Nc3ccccc3)cc2C1=O
inactive: [1] | [2] | [3] | [4] | [5] | [6] -25.9% [at 0.26 µM, active compounds read low] | [7] | [9]

— PubChem BioAssay
